Compound activity deposited in PubChem by National Center for Advancing Translational Sciences (NCATS).
An excerpt weighted towards active compounds, which were near 9.2% of everything screened.
FLuc modulator = firefly luciferase modulation, counter-screen for miR-21 project. purified FLuc, Km substrates, luminescence inhibition. Potency, µM (titrated, usually from 57.5 µM), hits mostly inhibitors. P08659. AID 588342. actives 6.9% (n = 360,000); also: nearly all actives have a fitted effect of over 55% in size
Target sequence (P08659 whole entry, looked up): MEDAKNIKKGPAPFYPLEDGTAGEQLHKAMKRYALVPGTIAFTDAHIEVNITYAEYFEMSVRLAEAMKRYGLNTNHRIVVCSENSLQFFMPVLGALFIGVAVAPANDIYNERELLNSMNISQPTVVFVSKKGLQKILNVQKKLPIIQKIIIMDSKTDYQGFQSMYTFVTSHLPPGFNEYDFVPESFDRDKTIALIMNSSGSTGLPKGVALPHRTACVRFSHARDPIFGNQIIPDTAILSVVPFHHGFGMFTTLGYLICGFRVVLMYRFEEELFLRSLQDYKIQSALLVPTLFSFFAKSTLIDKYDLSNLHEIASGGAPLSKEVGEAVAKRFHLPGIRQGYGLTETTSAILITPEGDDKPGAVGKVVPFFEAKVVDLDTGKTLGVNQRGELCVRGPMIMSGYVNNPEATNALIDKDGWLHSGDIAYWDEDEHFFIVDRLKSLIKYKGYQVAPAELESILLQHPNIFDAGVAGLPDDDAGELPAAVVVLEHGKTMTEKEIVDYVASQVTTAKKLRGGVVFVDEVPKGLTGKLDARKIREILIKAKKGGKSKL
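Biochemical qHTS of compounds, final roughly 60 µM downward over six points, against 10 nM purified firefly luciferase using Km concentrations of substrates (10 uM D-luciferin, 10 uM ATP) in Tris acetate pH 7.5 buffer; luminescence output.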
NPC1 prom act = activators of NPC1 promoter. Huh7 NPC1 promoter luciferase reporter, 24 h. Potency, µM (doses to about 9.22 µM), usual class: activators. actives 2.4% (n = 320,000); also: nearly all actives have a fitted effect of over 60% in size
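Luminescence from an NPC1 promoter-driven luciferase reporter in stably transfected Huh7 cells was measured after 24 h compound treatment at 37 °C, followed by 10 min ambient incubation with luciferase detection reagent.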
SMN2 splice up = increases expression of the SMN2 splice variant; HEK293 SMN2-luciferase splicing reporter, luminescence, 30-36 h; Potency, µM (top dose mostly 46.1 µM), usual class: activators; actives 2.8% (n = 210,000); also: nearly all actives have a fitted effect of over 55% in size
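qHTS luciferase splicing reporter: luminescence rises when SMN2 exon 7 is included in transfected HEK293 cells. Compound exposure lasted 30-36 h at 37C, with 4.5 mM final sodium butyrate as control, followed by a ONE-Glo read.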
Rab9 prom act = Rab9 promoter activation; Huh7 Rab9 promoter-luciferase reporter, luminescence, 24 h; Potency, µM (titrated, usually from 9.22 µM), actives largely listed as activators; actives 2.8% (n = 320,000); AID 485297; also: nearly all actives have a fitted effect of over 60% in size
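Measured in stably transfected Huh7 cells bearing a Rab9 promoter–luciferase construct: 24 h compound treatment at 37 °C, followed by luminescence detection.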
ELG1 genotox = inducers of genotoxicity in HEK293T ELG1-luciferase cells | actives 1.3% (n = 330,000) | HEK293T ELG1-luciferase reporter, luminescence, 16 h | Potency, µM (top dose mostly 46 µM), usual class: activators; also: nearly all actives have a fitted effect of over 60% in size
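Screening used a luciferase reporter fused to human ELG1 in HEK293T cells. Luminescence was read on a CCD plate imager after 16 hr exposure and 30 min ONE-Glo incubation.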
ELG1 repair inh = blocks ELG1-dependent DNA repair in HEK293T cells; HEK293T ELG1-luciferase reporter, luminescence, 16 h; DNA damage induced by 5-fluorouridine; Potency, µM (titrated, usually from 46.1 µM), actives largely listed as inhibitors; actives 2.3% (n = 330,000); AID 504467; also: nearly all actives have a fitted effect of over 55% in size
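HEK293T cells expressing luciferase-tagged ELG1 (2,000/well) received 5-Fluorouridine plus compound or DMSO for 16 hr at 37 °C. Luciferase was read by ONE-Glo luminescence after 30 min at room temperature.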
Large screens that a line does not name were inactive. Calls follow the shape of the dose curve; as a rule, active = well fitted curve in the direction sought with a large enough effect; inconclusive = small, poorly fitted or top-dose-only effect, or another doubt; inactive = no such curve, though single readings can be large; an effect the other way counts as inactive or inconclusive.

O=C(NCc1ccccc1CN1CCCCC1)c1ccccc1N1CCCC1=O	none (no result: FLuc modulator, SMN2 splice up)
COC(=O)CCC(=O)Nc1ccc(S(=O)(=O)Nc2nc(C)cc(C)n2)cc1	none (no result: SMN2 splice up)
Nc1cc(C2CCCC2)nn1-c1ccccc1	FLuc modulator 15µM, NPC1 prom act 2.2µM, SMN2 splice up 20µM, Rab9 prom act inconclusive, ELG1 genotox inconclusive, ELG1 repair inh inconclusive
COc1ccc(Cl)cc1NC(=O)Nc1ccccc1SC	none
CCOc1ccc(NC(=O)[C@@H](c2ccccc2)N2Cc3ccccc3C2=O)cc1	none (no result: NPC1 prom act, Rab9 prom act, ELG1 genotox, ELG1 repair inh)
Cn1c(=O)c(C(=O)Nc2cnccn2)c(O)c2ccccc21	SMN2 splice up 13µM, Rab9 prom act inconclusive, ELG1 repair inh inconclusive
O=C(Nc1ccc2c(c1)OCCO2)c1ccc(Cl)c([N+](=O)[O-])c1	FLuc modulator inconclusive, SMN2 splice up 18µM, ELG1 genotox inconclusive, ELG1 repair inh inconclusive
O=C(N/N=C\c1ccc2c(c1)OCO2)c1ccco1	FLuc modulator 8.5µM, NPC1 prom act 3.2µM, Rab9 prom act 1.8µM, ELG1 genotox 15µM, ELG1 repair inh inconclusive (no result: SMN2 splice up)
CCCc1c(O)nc(SC2CC(=O)N(c3ccc(OC)cc3)C2=O)[nH]c1=O (stereo not given)	none (no result: SMN2 splice up)
COc1ccc(CNC(=O)c2ccc3ccccc3n2)cc1	FLuc modulator 26.9µM, ELG1 repair inh inconclusive (no result: SMN2 splice up)
C/C(=N\N1C(=O)c2ccccc2NC1c1ccco1)c1ccccc1O (stereo not given)	FLuc modulator inconclusive, NPC1 prom act inconclusive, SMN2 splice up 3.98µM, Rab9 prom act 0.355µM, ELG1 genotox inconclusive, ELG1 repair inh inconclusive
Cc1cc(C)c(S(=O)(=O)N/N=C/c2ccc3c(c2)OCO3)c(C)c1	none (no result: SMN2 splice up)
CCc1nnc(NC(=O)c2cc(=O)c3cc(C)ccc3o2)s1	FLuc modulator inconclusive (no result: NPC1 prom act, Rab9 prom act, ELG1 genotox, ELG1 repair inh)
O=C(N/N=C/c1cc2c(cc1Cl)OCO2)c1ccc2c(c1)OCCO2	FLuc modulator 7.6µM, ELG1 repair inh inconclusive (no result: SMN2 splice up)
CCCCc1c(O)nc(SC2CC(=O)N(c3ccc(C(=O)OCC)cc3)C2=O)[nH]c1=O (stereo not given)	FLuc modulator 21µM (no result: SMN2 splice up)
O=C(Nc1cc(-c2nc3ccccc3o2)ccc1Cl)c1ccc(Br)o1	none (no result: NPC1 prom act, Rab9 prom act, ELG1 genotox, ELG1 repair inh)
Cc1nc(N2CCN(c3ccccc3O)CC2)c2c(-c3ccccc3)csc2n1	ELG1 repair inh 18µM (no result: SMN2 splice up)
FC(F)(F)c1cc(CN2CC[C@@]3(CCCNC3)C2)cc(C(F)(F)F)c1	none (no result: FLuc modulator, NPC1 prom act, Rab9 prom act, ELG1 genotox, ELG1 repair inh)
CCCCc1nc2cc(C(=O)NCc3ccccn3)ccc2o1	ELG1 repair inh inconclusive (no result: SMN2 splice up)
O=C(OCC(=O)N1CCCc2ccccc21)c1ccc(F)c(S(=O)(=O)N2CCOCC2)c1	none (no result: SMN2 splice up)
CC(C)(C)n1ncc2c(=O)n(Cc3c(F)ccc(Cl)c3Cl)cnc21	FLuc modulator 13µM (no result: NPC1 prom act, SMN2 splice up, Rab9 prom act, ELG1 genotox, ELG1 repair inh)
Cc1nc(Cl)sc1C(=O)Nc1ccc(Cl)cc1	FLuc modulator 15µM, ELG1 repair inh inconclusive
CCc1nc2oc3cc(OC)ccc3c(=O)c2c(=O)n1-c1ccccc1	NPC1 prom act inconclusive, SMN2 splice up 25.1µM, Rab9 prom act inconclusive, ELG1 genotox inconclusive, ELG1 repair inh inconclusive
Cc1ccc2nc(C)/c(=N\O)c(C)nc2c1	FLuc modulator inconclusive, ELG1 genotox inconclusive, ELG1 repair inh inconclusive
O=S1(=O)CCC(NC(=S)N2CCCCC2)C1 (stereo not given)	none
Cc1ccc(/C(N)=N/OC(=O)c2cccc(Cn3cc(C(F)(F)F)ccc3=O)c2)cc1	FLuc modulator 21.3µM, NPC1 prom act inconclusive (no result: SMN2 splice up)
Cc1cc(C)cc(NC(=O)CCn2c(=O)c3cccn3c3ccccc32)c1	none (no result: SMN2 splice up)
O=C(O/N=C1/CCCc2occc21)c1ccccc1	FLuc modulator 2.1µM
COc1cc(NC(=O)CN2CCN(Cc3ccc4c(c3)OCO4)CC2)cc(OC)c1	ELG1 repair inh 23.1µM
CC(=O)c1cccc(NC(=O)N2CCC(NC(=O)C34CC5CC(CC(C5)C3)C4)CC2)c1	none
COc1ccc(C(=O)Oc2cccc(Nc3ncnc4ccccc34)c2)cc1OC	FLuc modulator inconclusive, ELG1 repair inh 16.4µM
COc1ccc(NC(=O)c2cc(-c3ccc(OC)c(OC)c3)on2)cc1OC	none
CCOC(=O)c1sc(=NC(=O)c2cccc(Br)c2)n(C)c1C	NPC1 prom act inconclusive, Rab9 prom act 4.5µM, ELG1 genotox inconclusive, ELG1 repair inh inconclusive (no result: SMN2 splice up)
O=C(CCl)Nc1ccc(N=Nc2ccccc2)cc1	FLuc modulator 6µM, ELG1 repair inh inconclusive
CCn1nc(NC(=O)c2ccccc2)c2cc3cccc(C)c3nc21	ELG1 repair inh 7.3µM (no result: SMN2 splice up)
Cc1ccc(NC(=O)c2oc3ccccc3c2NC(=O)c2ccc3c(c2)OCO3)cc1	FLuc modulator 6.7µM
CCC(C)(C)c1nnc(NC(=O)c2cccc([N+](=O)[O-])c2)s1	FLuc modulator 19µM, SMN2 splice up inconclusive, ELG1 repair inh inconclusive
Nc1ccc(-c2nc3ccc(N)cc3s2)cc1	FLuc modulator 0.269µM, NPC1 prom act inconclusive, Rab9 prom act inconclusive, ELG1 genotox inconclusive, ELG1 repair inh inconclusive (no result: SMN2 splice up)
Cc1ccc(/C=N/N2C(=O)c3ccccc3NC2c2ccc(C)cc2)cc1 (stereo not given)	FLuc modulator inconclusive, SMN2 splice up 12.6µM, Rab9 prom act inconclusive, ELG1 genotox inconclusive, ELG1 repair inh inconclusive
O=C(Nc1ccc(N2CCN(C(=O)c3cccs3)CC2)c(Cl)c1)c1ccco1	FLuc modulator inconclusive, ELG1 repair inh 20.6µM
